# PMC7862700, “An all-to-all approach to the identification of sequence-specific readers for epigenetic DNA modifications on cytosine”
# Experiments:
# Experiment in all cases: DAPPL (digital affinity profiling via proximity ligation, sequencing); 10 mM Tris-HCl pH 7.5, 50 mM NaCl, 1 mM DTT, 4% glycerol, room temperature, 30 min; GST-TFs on glutathione beads, 16-mer random dsDNA library, 0.1% formaldehyde crosslink after washing; high values mean tight binding
# [1] = biological target: T1, FLI1 (Homo sapiens, UniProt Q01543 1-452); conditions: protein: recombinant; tags: N-terminal GST; dsDNA, one strand shown
# T1 sequence: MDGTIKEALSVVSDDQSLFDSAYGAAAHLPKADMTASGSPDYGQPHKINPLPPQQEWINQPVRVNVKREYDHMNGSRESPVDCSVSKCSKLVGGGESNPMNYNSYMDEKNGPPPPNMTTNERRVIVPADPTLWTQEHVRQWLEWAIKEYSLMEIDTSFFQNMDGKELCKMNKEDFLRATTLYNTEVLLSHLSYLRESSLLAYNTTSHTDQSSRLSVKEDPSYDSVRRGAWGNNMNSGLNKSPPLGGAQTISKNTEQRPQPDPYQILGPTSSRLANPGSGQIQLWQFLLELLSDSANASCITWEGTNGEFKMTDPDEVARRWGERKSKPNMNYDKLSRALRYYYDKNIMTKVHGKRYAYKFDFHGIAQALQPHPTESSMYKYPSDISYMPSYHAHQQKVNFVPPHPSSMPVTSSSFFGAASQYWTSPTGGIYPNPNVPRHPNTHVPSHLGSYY
# In short: (§1)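 GST fusions of human transcription factors were expressed in yeast and captured with glutathione beads. Once given DNA barcodes and pooled alongside a tag-only sample, they were incubated for 30 min at room temperature with 200 nmole of a random double-stranded 16-mer DNA library in Tris/NaCl/DTT/glycerol buffer, then washed, crosslinked (0.1% formaldehyde), proximity-ligated, PCR-amplified and sequenced on an Illumina NextSeq500. The binding signal of each hexamer is its read frequency for a factor divided by its frequency for the tag-only sample.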
# [2] = biological target: T2, ELK1 (Homo sapiens, UniProt P19419 1-428); conditions: protein: recombinant; tags: N-terminal GST; dsDNA, one strand shown
# T2 sequence: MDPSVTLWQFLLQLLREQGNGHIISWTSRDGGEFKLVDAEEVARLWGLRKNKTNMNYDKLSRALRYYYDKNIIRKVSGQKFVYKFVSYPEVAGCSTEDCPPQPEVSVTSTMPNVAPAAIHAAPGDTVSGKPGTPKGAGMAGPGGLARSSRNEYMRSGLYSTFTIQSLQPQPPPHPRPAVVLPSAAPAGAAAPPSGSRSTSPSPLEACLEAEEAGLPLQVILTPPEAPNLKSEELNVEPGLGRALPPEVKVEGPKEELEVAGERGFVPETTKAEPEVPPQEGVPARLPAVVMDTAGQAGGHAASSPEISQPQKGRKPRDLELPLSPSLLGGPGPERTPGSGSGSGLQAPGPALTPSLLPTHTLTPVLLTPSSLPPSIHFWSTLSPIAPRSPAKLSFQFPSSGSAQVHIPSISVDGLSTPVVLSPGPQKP
# In short: as §1
# [3] = biological target: T3, GABPA (Homo sapiens, UniProt Q06546 1-454); conditions: protein: recombinant; tags: N-terminal GST; dsDNA, one strand shown
# T3 sequence: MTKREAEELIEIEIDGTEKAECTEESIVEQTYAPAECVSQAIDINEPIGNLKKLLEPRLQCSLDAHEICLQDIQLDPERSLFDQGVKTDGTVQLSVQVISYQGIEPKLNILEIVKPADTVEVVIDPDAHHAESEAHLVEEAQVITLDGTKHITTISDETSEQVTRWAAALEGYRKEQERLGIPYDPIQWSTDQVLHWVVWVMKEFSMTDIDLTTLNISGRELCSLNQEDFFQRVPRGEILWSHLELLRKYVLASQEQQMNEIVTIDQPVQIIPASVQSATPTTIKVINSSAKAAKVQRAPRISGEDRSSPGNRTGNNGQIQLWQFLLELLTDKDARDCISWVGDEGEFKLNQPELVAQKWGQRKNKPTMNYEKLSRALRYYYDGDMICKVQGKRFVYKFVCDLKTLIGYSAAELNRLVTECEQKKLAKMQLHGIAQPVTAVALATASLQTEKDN
# In short: as §1
# [4] = biological target: T4, ERG (Homo sapiens, UniProt P11308 1-479); conditions: protein: recombinant; tags: N-terminal GST; dsDNA, one strand shown
# T4 sequence: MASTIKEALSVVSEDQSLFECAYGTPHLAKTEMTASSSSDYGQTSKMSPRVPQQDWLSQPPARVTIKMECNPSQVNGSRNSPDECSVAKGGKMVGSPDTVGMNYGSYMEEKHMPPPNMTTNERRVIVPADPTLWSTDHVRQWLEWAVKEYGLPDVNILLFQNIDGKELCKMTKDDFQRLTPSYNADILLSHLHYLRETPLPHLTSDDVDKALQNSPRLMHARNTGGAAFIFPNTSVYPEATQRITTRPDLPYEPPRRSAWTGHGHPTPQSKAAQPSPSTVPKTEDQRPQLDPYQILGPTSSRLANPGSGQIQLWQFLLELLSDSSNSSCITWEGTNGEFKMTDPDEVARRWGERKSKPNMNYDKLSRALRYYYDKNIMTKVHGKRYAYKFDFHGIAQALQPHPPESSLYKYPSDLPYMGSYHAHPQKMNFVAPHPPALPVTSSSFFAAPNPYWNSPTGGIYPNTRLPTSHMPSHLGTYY
# In short: as §1
# [5] = biological target: ELF1 (Homo sapiens, UniProt P32519 1-619); conditions: protein: recombinant; tags: N-terminal GST; dsDNA, one strand shown
# In short: as §1
# [6] = biological target: T5, EHF (Homo sapiens, UniProt Q9NZC4 1-300); conditions: protein: recombinant; tags: N-terminal GST; dsDNA, one strand shown
# T5 sequence: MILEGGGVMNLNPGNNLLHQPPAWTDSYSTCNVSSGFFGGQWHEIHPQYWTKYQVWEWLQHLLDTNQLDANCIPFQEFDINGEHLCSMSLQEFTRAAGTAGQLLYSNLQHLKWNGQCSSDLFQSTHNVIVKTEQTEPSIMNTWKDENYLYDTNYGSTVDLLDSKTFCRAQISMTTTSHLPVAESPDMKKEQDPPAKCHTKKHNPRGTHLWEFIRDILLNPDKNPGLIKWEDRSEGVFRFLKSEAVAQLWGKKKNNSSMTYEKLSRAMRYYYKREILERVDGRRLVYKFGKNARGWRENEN
# In short: as §1
# [7] = biological target: SPI1 (Homo sapiens, UniProt P17947 1-270); conditions: protein: recombinant; tags: N-terminal GST; dsDNA, one strand shown
# In short: as §1
# [8] = biological target: SPIB (Homo sapiens, UniProt Q01892 1-262); conditions: protein: recombinant; tags: N-terminal GST; dsDNA, one strand shown
# In short: as §1
# [9] = biological target: T6, ELK3 (Homo sapiens, UniProt P41970 1-407); conditions: protein: recombinant; tags: N-terminal GST; dsDNA, one strand shown
# T6 sequence: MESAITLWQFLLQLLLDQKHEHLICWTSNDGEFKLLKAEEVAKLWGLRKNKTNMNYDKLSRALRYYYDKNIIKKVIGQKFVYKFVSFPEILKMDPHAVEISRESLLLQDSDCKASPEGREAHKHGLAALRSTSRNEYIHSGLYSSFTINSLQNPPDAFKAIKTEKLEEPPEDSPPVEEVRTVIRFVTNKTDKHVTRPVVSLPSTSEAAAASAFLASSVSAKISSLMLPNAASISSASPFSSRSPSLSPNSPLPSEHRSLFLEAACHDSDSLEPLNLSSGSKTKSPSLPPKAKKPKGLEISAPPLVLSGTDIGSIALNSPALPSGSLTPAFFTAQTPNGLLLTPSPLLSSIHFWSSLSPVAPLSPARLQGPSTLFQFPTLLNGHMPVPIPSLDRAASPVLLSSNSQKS
# In short: as §1
# [10] = biological target: T7, FEV (Homo sapiens, UniProt Q99581 1-238); conditions: protein: recombinant; tags: N-terminal GST; dsDNA, one strand shown
# T7 sequence: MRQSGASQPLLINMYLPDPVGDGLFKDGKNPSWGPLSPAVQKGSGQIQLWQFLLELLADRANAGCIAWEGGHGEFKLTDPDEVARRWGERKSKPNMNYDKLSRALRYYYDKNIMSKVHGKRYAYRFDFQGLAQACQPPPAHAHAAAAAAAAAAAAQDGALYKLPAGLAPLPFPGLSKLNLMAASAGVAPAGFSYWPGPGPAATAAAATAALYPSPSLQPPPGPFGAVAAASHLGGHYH
# In short: as §1
# [11] = biological target: ETV5 (Homo sapiens, UniProt P41161 1-510); conditions: protein: recombinant; tags: N-terminal GST; dsDNA, one strand shown
# In short: as §1
# [12] = biological target: HSF1 (Homo sapiens, UniProt Q00613 1-529); conditions: protein: recombinant; tags: N-terminal GST; chain copies: 3; dsDNA, one strand shown
# In short: as §1
# [13] = biological target: T8, SPIC (Homo sapiens, UniProt Q8N5J4 1-248); conditions: protein: recombinant; tags: N-terminal GST; dsDNA, one strand shown
# T8 sequence: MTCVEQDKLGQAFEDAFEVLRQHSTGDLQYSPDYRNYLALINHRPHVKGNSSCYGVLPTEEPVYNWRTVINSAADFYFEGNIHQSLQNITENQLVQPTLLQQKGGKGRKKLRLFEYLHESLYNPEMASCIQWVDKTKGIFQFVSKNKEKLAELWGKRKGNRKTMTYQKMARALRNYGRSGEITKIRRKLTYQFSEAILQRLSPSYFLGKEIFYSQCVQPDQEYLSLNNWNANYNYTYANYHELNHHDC
# In short: as §1
# [14] = biological target: ELF4 (Homo sapiens, UniProt Q99607 1-663); conditions: protein: recombinant; tags: N-terminal GST; dsDNA, one strand shown
# In short: as §1
# [15] = biological target: T9, ELK4 (Homo sapiens, UniProt P28324-2 1-405); conditions: protein: recombinant; tags: N-terminal GST; dsDNA, one strand shown
# T9 sequence: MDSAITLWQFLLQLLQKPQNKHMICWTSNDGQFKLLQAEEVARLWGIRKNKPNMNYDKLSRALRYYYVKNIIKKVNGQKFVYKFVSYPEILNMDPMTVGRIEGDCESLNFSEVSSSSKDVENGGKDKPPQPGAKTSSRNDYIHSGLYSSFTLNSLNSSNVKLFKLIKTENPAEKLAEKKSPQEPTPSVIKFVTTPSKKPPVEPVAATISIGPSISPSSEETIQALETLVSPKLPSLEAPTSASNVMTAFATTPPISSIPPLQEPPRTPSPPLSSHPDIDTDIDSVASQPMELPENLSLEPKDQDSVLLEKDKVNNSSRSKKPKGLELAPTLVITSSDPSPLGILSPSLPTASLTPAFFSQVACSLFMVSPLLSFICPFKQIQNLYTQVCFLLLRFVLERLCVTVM
# In short: as §1
# [16] = biological target: T10, ETV2 (Homo sapiens, UniProt O00321 1-342); conditions: protein: recombinant; tags: N-terminal GST; dsDNA, one strand shown
# T10 sequence: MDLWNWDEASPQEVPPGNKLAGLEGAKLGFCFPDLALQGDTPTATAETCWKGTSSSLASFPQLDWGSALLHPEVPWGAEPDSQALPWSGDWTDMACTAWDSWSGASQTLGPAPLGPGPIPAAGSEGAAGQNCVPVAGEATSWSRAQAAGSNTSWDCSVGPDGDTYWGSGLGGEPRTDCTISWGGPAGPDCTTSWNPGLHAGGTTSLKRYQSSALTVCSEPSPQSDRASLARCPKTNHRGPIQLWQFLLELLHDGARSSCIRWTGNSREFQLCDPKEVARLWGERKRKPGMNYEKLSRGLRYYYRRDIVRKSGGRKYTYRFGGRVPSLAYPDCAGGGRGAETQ
# In short: as §1
# [17] = biological target: T11, ELF3 (Homo sapiens, UniProt P78545 1-371); conditions: protein: recombinant; tags: N-terminal GST; dsDNA, one strand shown
# T11 sequence: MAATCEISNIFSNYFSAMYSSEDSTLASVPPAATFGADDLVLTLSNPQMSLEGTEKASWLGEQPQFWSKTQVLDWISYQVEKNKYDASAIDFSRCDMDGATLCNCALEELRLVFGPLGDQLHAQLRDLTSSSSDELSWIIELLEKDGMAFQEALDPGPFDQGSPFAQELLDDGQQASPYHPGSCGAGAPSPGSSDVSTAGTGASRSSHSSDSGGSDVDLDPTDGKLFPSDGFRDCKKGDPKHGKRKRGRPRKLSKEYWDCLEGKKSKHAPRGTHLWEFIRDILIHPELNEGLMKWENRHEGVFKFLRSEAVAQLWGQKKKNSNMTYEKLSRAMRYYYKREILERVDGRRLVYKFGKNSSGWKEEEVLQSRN
# In short: as §1
# [18] = biological target: CRX (Homo sapiens, UniProt O43186 1-299); conditions: protein: recombinant; tags: N-terminal GST; dsDNA, one strand shown
# In short: as §1
# [19] = biological target: ETV1 (Homo sapiens, UniProt P50549 1-477); conditions: protein: recombinant; tags: N-terminal GST; dsDNA, one strand shown
# In short: as §1
# SPIB, sequence (Q01892 whole entry): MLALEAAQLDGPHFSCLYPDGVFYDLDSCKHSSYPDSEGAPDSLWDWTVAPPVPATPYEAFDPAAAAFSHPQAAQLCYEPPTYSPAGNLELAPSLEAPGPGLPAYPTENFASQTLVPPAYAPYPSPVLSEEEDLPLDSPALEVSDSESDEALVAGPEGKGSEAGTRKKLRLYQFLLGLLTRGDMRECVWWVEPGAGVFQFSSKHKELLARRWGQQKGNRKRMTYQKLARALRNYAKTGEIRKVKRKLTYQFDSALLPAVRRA
# HSF1, sequence (Q00613 whole entry): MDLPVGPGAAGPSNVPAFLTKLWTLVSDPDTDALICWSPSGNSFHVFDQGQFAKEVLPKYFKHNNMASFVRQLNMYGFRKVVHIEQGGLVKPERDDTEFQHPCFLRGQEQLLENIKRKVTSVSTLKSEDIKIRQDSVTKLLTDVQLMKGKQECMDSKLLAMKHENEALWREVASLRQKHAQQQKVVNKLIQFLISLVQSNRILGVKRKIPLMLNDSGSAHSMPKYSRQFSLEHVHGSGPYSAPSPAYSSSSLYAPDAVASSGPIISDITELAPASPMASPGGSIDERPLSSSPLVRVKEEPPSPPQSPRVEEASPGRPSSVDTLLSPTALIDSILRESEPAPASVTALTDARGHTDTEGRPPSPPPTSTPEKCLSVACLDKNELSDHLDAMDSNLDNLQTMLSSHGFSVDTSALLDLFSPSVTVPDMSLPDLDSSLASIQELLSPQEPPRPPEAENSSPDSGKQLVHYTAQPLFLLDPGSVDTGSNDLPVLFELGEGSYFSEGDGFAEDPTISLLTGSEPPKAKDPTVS
# ETV5, sequence (P41161 whole entry): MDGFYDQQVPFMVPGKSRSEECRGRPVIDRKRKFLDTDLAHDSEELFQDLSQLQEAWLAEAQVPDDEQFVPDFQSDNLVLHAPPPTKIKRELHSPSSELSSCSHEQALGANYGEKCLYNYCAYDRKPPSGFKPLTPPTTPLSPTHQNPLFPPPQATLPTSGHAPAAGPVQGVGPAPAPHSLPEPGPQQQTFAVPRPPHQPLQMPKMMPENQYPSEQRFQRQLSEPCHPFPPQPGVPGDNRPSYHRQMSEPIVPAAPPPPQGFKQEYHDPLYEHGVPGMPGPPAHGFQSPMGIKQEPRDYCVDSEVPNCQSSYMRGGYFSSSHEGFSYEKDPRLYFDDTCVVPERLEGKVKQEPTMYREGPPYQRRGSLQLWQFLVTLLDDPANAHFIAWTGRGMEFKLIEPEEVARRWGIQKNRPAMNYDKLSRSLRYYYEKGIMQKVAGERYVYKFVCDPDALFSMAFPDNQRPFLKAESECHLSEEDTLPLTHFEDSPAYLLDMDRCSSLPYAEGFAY
# ELF4, sequence (Q99607 whole entry): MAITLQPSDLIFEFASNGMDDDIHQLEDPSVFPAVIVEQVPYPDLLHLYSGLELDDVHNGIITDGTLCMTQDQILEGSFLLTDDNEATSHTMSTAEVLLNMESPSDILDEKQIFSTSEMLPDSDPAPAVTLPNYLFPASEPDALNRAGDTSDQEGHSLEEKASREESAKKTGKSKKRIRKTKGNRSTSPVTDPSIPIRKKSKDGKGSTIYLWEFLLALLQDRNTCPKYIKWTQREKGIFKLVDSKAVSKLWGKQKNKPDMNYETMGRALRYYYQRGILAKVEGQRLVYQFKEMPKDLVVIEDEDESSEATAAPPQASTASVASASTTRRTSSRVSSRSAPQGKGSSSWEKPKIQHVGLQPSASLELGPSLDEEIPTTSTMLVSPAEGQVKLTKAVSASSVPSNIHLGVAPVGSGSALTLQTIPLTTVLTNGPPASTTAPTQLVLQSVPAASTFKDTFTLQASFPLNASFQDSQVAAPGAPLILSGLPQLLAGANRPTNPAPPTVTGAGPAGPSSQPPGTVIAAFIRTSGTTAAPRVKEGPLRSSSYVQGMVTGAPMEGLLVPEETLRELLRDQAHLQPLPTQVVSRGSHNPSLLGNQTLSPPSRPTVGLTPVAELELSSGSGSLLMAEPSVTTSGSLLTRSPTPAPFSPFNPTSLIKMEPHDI
# ELF1, sequence (P32519 whole entry): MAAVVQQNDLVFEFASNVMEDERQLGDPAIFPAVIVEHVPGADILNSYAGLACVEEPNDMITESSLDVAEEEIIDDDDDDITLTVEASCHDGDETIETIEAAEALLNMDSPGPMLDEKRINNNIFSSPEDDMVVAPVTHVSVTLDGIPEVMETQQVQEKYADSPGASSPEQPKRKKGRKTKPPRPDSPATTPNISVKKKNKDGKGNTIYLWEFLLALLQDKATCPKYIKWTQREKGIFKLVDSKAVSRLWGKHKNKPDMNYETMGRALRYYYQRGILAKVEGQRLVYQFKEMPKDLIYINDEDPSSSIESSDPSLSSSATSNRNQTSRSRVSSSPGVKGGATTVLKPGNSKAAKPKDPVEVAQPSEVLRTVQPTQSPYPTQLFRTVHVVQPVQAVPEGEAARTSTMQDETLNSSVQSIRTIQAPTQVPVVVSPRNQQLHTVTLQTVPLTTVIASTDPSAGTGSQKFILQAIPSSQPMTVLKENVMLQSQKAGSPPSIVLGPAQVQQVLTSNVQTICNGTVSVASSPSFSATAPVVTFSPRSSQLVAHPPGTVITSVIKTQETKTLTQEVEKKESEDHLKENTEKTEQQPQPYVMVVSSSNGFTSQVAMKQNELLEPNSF
# CRX, sequence (O43186 whole entry): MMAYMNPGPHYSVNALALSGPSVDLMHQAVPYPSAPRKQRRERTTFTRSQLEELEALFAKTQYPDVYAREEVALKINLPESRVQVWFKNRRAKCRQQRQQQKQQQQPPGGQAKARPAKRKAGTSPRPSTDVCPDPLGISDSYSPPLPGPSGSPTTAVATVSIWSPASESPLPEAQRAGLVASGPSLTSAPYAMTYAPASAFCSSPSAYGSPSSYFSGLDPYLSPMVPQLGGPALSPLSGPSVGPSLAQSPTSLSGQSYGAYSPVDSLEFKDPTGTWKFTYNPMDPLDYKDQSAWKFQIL
# ETV1, sequence (P50549 whole entry): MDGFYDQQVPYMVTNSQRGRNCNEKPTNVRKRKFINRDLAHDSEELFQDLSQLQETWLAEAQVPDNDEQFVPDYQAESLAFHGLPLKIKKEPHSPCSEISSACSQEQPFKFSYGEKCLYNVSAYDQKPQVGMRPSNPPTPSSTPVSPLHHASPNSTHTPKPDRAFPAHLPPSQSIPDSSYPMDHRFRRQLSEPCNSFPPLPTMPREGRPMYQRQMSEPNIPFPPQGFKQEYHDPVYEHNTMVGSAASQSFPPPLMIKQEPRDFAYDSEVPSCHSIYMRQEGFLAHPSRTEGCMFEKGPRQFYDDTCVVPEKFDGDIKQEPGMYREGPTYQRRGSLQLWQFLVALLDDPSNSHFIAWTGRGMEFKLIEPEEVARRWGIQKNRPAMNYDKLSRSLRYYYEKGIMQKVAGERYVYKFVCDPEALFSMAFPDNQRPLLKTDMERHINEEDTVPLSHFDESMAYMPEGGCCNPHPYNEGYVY
sequence,measurement,setting,value
TAGGGT,binding signal,[1],"1.04 fold enrichment (6-mer frequency, TF over GST control)"
same,binding signal,[2],"1.03 fold enrichment (6-mer frequency, TF over GST control)"
same,binding signal,[3],"1.11 fold enrichment (6-mer frequency, TF over GST control)"
same,binding signal,[4],"1.03 fold enrichment (6-mer frequency, TF over GST control)"
same,binding signal,[5],"1.16 fold enrichment (6-mer frequency, TF over GST control)"
same,binding signal,[6],"1.09 fold enrichment (6-mer frequency, TF over GST control)"
same,binding signal,[7],"1.13 fold enrichment (6-mer frequency, TF over GST control)"
same,binding signal,[8],"1.1 fold enrichment (6-mer frequency, TF over GST control)"
same,binding signal,[9],"1.04 fold enrichment (6-mer frequency, TF over GST control)"
same,binding signal,[10],"1.07 fold enrichment (6-mer frequency, TF over GST control)"
same,binding signal,[11],"1.08 fold enrichment (6-mer frequency, TF over GST control)"
same,binding signal,[12],"1.06 fold enrichment (6-mer frequency, TF over GST control)"
same,binding signal,[13],"1.11 fold enrichment (6-mer frequency, TF over GST control)"
same,binding signal,[14],"1.09 fold enrichment (6-mer frequency, TF over GST control)"
same,binding signal,[15],"1.22 fold enrichment (6-mer frequency, TF over GST control)"
same,binding signal,[16],"1.16 fold enrichment (6-mer frequency, TF over GST control)"
same,binding signal,[17],"1.1 fold enrichment (6-mer frequency, TF over GST control)"
same,binding signal,[18],"1.2 fold enrichment (6-mer frequency, TF over GST control)"
same,binding signal,[19],"1.01 fold enrichment (6-mer frequency, TF over GST control)"
